Results published in PubChem BioAssay (EPA / NIEHS).
A structure can be active in one record and inactive in another. The source made the active and inactive calls. How the source made its calls: active means hit-call score of the fitted dose curve at least 0.9, where 1 is the maximum; inactive means score below 0.9.

What follows are molecules tested on Monocyte Chemoattractant Protein-1 (MCP1), CCL2 (gene 6347) (assay: BSK_SAg_MCP1: BioMAP Diversity Plus: SAg Assay for Monocyte Chemoattractant Protein-1 (MCP1) Biomarker Activity (AID 2283090)). Conditions: primary human HUVEC with PBMC; actives raise or lower the signal.
Protocol: BSK_SAg is a cell-based, multiplexed-readout assay that uses umbilical vein endothelium and peripheral blood mononuclear cells, a human vascular primary cell co-culture, with measurements taken at 24 hours after chemical dosing in a 96-well plate.BSK_SAg_MCP1 is an assay component measured in the BSK_SAg assay. It measures MCP-1 antibody related to regulation of gene expression using ELISA technology.Data from the assay component BSK_SAg_MCP1 was analyzed into 1 assay endpoint. This assay endpoint, BSK_SAg_MCP1, was analyzed with bidirectional fitting relative to DMSO as the negative control and baseline of activity. Using a type of binding reporter, gain or loss-of-signal activity can be used to understand changes in the signaling as they relate to the gene CCL2. Furthermore, this assay endpoint can be referred to as a primary readout, because this assay has produced multiple assay endpoints where this one serves a signaling function. To generalize the intended target to other relatable targets, this assay endpoint is annotated to the cytokine intended target family, where the subfamily is chemotactic factor.
The levels of cell surface (or secreted, indicated by the prefix "s") biomarker endpoints were measured by ELISA. Overt cytotoxicity to cells in confluent adherent cultures (all systems other than the BT system) was assessed by measuring total protein levels using sulforhodamine B (SRB) staining in parallel cultures at the time of biomarker measurements, indicated as SRB endpoints. For proliferation assays for adherent cell types, individual cell types are cultured at sub-confluence and relative cell numbers quantified by SRB staining at time points optimized for each system (48 h: 3C and CASM3C systems; 72 h: BT and HDF3CGF systems; 96 h: SAg system). SRB was performed by staining cells with 0.1% SRB after fixation with 10% TCA and reading wells at 560 nm.Viability and proliferation of PBMC (T cells) was quantified by Alamar Blue reduction for the SAg and BT systems. For PBMC viability (referred to as PBMC Cytotoxicity within the assay endpoint names), cells were plated (75,000/well in a 96-well plate) and then chemical samples added for 1 h before addition of activators, SEB and TSST-1 (20 ng/mL final concentration each). Cells were incubated for 90 h. Then, Alamar Blue (20 uL/well) (Invitrogen, Cat DAL1100) was added for 6 h, and the plates were read with a fluorescence microplate reader at 546/580 nm (excitation/emission). For PBMC proliferation, cells were plated and activated as above but incubated for only 16 h prior to addition of Alamar Blue. Plates were read after 6 h.

With `CCNS(=O)(=O)C(F)(F)C(F)(F)C(F)(F)C(F)(F)C(F)(F)C(F)(F)C(F)(F)C(F)(F)F` as the molecule, how does the outcome read?
Its outcome is “inactive”.

What about the AC50 of the same molecule?
Its AC50 is 48.7 µM (active).

`CCOc1cccc(C2(N3CCN(c4ccccc4)CC3)CCC(C)CC2)c1` (stereo not given) was tested. Which outcome did it give?
The outcome was “inactive”.

With `CC(C)(C)OOC(C)(C)CCC(C)(C)OOC(C)(C)C` as the molecule, how does the outcome read?
Its outcome is “inactive”.

`O=[N+]([O-])c1ccc(Oc2ccc(Cl)cc2Cl)cc1` was tested. Which AC50 did it give?
Its AC50 is 29.1 µM (active).

Which outcome does the source give for `O=C(Nc1ccccc1)c1ccccc1I` here?
Its outcome is “inactive”.

With `Clc1ccc(C(c2ccc(Cl)cc2)C(Cl)Cl)cc1` as the molecule, how does the AC50 read?
Its AC50 is 34.2 µM (active).

For `Cc1ccc([N+](=O)[O-])cc1`, which outcome is on record?
Its outcome is “inactive”.

`Nc1cc(Cl)cc(C(=O)O)c1Cl` was tested. Which outcome did it give?
Its outcome is “inactive”.

How did the outcome turn out when `C=CCc1ccc2c(c1)OCO2` was run?
The outcome was “inactive”.

`CCCCCCCCOC(=O)c1ccc(C(=O)OCCCCCCCC)c(C(=O)OCCCCCCCC)c1` was tested. Which outcome did it give?
The outcome was “inactive”.

With `CC(C)(O)c1cnn2c(-c3ccc(F)c(-c4c(F)cccc4C#N)c3)cnc2n1` as the molecule, how does the outcome read?
The outcome was “inactive”.

`OCCOCCO` was tested. Which outcome did it give?
Its outcome is “inactive”.

`Oc1ccccc1Cl` was tested. Which outcome did it give?
Its outcome is “inactive”.

`N#CC(Br)Br` was tested. Which outcome did it give?
Its outcome is “inactive”.

For `CCCCC(CC)COC(=O)c1ccc(C(=O)OCC(CC)CCCC)c(C(=O)OCC(CC)CCCC)c1` (stereo not given), which outcome is on record?
The outcome was “inactive”.

How did the AC50 turn out when `Cc1cc(N=Nc2ccccc2C)ccc1N` was run?
Its AC50 is 20 µM (active).

How did the outcome turn out when `c1ccc(C2CO2)cc1` (stereo not given) was run?
Its outcome is “inactive”.

With `Nc1ccc(Cl)cc1N` as the molecule, how does the AC50 read?
Its AC50 is 3.7 µM (active).

Which outcome does the source give for `O=C(N[C@H](c1ccccc1)[C@@H]1CN2CCC1CC2)c1c(Cl)ccc(C(F)(F)F)c1Cl` here?
Its outcome is “inactive”.

`C[C@]12C=CC3=C4CCC(=O)C=C4CC[C@H]3[C@@H]1CC[C@@H]2O` was tested. Which outcome did it give?
The outcome was “inactive”.

How did the outcome turn out when `OCCCl` was run?
The outcome was “inactive”.

`O=C1CCCO1` was tested. Which outcome did it give?
The outcome was “inactive”.

`COP(=S)(OC)SCN1C(=O)c2ccccc2C1=O` was tested. Which outcome did it give?
Its outcome is “inactive”.

With `Cn1cc(-c2ccccc2)c(=O)c(-c2cccc(C(F)(F)F)c2)c1` as the molecule, how does the outcome read?
The outcome was “inactive”.

`CC(C)N(Cc1ccccc1)C(=O)C(C)(C)C` was tested. Which outcome did it give?
The outcome was “inactive”.

With `Cc1cccc(N)c1N` as the molecule, how does the outcome read?
Its outcome is “inactive”.

How did the outcome turn out when `CN(C)C(=O)Nc1ccc(Cl)cc1` was run?
The outcome was “inactive”.

`CCCSC(=O)N(CCC)CCC` was tested. Which outcome did it give?
Its outcome is “inactive”.

How did the outcome turn out when `C1=Cc2cccc3cccc1c23` was run?
Its outcome is “inactive”.

With `[O-][Cl+]O` as the molecule, how does the outcome read?
The outcome was “inactive”.

With `Oc1ccc2ccc3cccc4ccc1c2c34` as the molecule, how does the AC50 read?
The AC50 was 29.5 µM (active).

For `CCN(CC)CCO`, which outcome is on record?
The outcome was “inactive”.

How did the outcome turn out when `Clc1ccccc1Cl` was run?
Its outcome is “inactive”.

How did the outcome turn out when `c1ccc2c(c1)oc1ccccc12` was run?
Its outcome is “inactive”.

Which AC50 does the source give for `CC(C)(OOC(C)(C)c1ccccc1)c1ccccc1` here?
The AC50 was 33 µM (active).

`Brc1ccc(Oc2ccccc2)cc1` was tested. Which outcome did it give?
Its outcome is “inactive”.

For `COc1cc(C=O)cc2c1[C@H](COC(N)=O)[C@]1(OC(C)=O)ON2C[C@H]2[C@@H]1N2C(C)=O`, which AC50 is on record?
Its AC50 is 5.75 µM (active).

For `COC(=O)Nc1nc2ccccc2[nH]1`, which outcome is on record?
Its outcome is “inactive”.

For `c1ccc2c(c1)-c1cccc3cccc-2c13`, which outcome is on record?
The outcome was “inactive”.
